# Screens (PubChem)
# Only a selection was taken, and hits are over-represented in it overall.
# BLM inh: blocks DNA unwinding by human BLM helicase. Potency, µM (series often up to 56.1 µM), without a hit: at the top dose activity change, negative = inhibition, usual class: inhibitors. 350,000 tested, 0.2% active. recombinant BLM DNA unwinding, fluorescence dequenching. P54132;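 also: plate controls were vehicle for no effect and no enzyme for full effect; nearly all actives have a fitted effect of over 35% in size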
# RECQ1 inh-1: inhibitors of human RECQ1 DNA helicase. P46063. RECQ1 DNA unwinding, red fluorescence kinetic read. Potency, µM (titrated, usually from 57.3 µM), without a hit: at the highest dose activity, negative = inhibition, usual class: inhibitors. 240,000 tested, 0.54% active. AID 2549;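 also: plate controls were vehicle for no effect and no enzyme for full effect; nearly all actives have a fitted effect of over 30% in size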
# Target sequence (P46063 whole entry, looked up): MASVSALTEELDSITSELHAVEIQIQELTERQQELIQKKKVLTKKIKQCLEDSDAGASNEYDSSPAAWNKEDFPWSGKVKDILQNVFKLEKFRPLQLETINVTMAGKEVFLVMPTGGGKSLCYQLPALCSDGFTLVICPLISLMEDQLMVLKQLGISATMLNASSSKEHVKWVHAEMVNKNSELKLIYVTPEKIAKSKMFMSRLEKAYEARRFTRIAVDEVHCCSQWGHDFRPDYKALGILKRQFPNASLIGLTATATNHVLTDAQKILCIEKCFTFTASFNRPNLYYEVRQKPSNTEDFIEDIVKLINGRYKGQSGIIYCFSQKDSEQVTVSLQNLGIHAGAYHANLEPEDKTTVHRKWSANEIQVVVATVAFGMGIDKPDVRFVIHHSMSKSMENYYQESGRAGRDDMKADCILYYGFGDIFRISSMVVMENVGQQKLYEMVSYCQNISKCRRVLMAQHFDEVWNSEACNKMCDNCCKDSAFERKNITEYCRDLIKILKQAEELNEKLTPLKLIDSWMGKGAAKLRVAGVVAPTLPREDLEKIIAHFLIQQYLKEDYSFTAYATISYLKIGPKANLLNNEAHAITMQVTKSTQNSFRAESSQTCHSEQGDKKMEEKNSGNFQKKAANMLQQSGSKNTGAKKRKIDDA
#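 50 nM RECQ1T1 preincubated 15 min with compound in Tris pH 8.0 buffer with MgCl2, DTT, Tween-20 and 2.5 ug/ml poly(dI-dC); started with 200 nM TAMRA/BHQ-2 forked duplex and 2 mM ATP. Unwinding read as fluorescence (525/598 nm), two reads 2 h apart.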
# JMJD2E inh: inhibitors of human JMJD2E histone demethylase; B2RXH2; JMJD2E catalytic domain, FDH-coupled NADH fluorescence (FDH is formaldehyde dehydrogenase); Potency, µM (highest dose often 57.1 µM), without a hit: at the top dose activity change, negative = inhibition, actives largely listed as inhibitors; AID 2147; 230,000 tested, 1.6% active; active = well fitted inhibition curve with a large enough effect, not every such curve was filed as active; inconclusive = small, poorly fitted or top-dose-only effect, or another doubt; inactive = no such curve, though single readings can be large or run the other way;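 also: 0% = wells with enzyme and -100% = buffer wells without enzyme; nearly all actives have a fitted effect of over 50% in size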
# L3MBTL1 block: L3MBTL1 (human) inhibition | Potency, µM (titrated, usually from 57.1 µM), without a hit: at the top dose activity, negative = inhibition, hits mostly inhibitors | AlphaScreen L3MBTL1–H3K9me1 peptide binding | Q9Y468 | 230,000 tested, 0.66% active; also: nearly all actives have a fitted effect of over 60% in size
#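 AlphaScreen proximity signal between nickel-chelate acceptor and streptavidin donor beads (final 10 ug/mL) reports binding of 50 nM L3MBTL1 to 75 nM biotin-H3 K9me1 peptide; complex incubated with compounds 30 min at room temperature; cefsulodin titration as control.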
# APE1 inh: APE1 (human) endonuclease inhibition | AID 2517 | recombinant APE1, TAMRA/BHQ-2 abasic DNA cleavage fluorescence | P27695 | Potency, µM (titrated, usually from 65.8 µM), for inactives: at the top dose activity change, negative = inhibition, usual class: inhibitors | 350,000 tested, 0.35% active;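 also: plate controls were vehicle for no effect and reference inhibitor for full effect; nearly all actives have a fitted effect of over 55% in size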
#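 APE1 at 0.75 nM final was preincubated with compound 15 min at room temperature, then 50 nM double-stranded THF abasic-site substrate (5'-TAMRA/3'-BHQ-2) was added. Fluorescence (ex 525/em 598 nm) was read kinetically; third-minus-first read gave activity.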
# GoLoco inh red: blocks human Gai1 binding to RGS12 GoLoco peptide, red readout; 230,000 tested, 0.44% active; AID 880; P63096; Potency, µM (titrated, usually from 61.6 µM), inactives show at the top dose activity, negative = inhibition, hits mostly inhibitors; Gai1:RGS12 GoLoco peptide FP, rhodamine, 10 min; active = well fitted inhibition curve with a large enough effect, not every such curve was filed as active; inactive = no such curve, though single readings can be large or run the other way; also: nearly all actives have a fitted effect of over 30% in size
# RECQ1 inh conf: confirmation of human RECQ1 helicase inhibitors | shares compounds with RECQ1 inh-1 | RECQ1 helicase DNA unwinding, fluorescence | Potency, µM (highest dose often 229 µM), without a hit: at the top dose activity change, negative = inhibition, hits mostly inhibitors | 610 tested, 28% active | AID 2708; also: nearly all actives have a fitted effect of over 45% in size
# RECQ1 ADP FP: counter-screen for RECQ1 inhibitors: ADP displacement; shares compounds with RECQ1 inh-1; ADP fluorescence polarization displacement counterscreen; Potency, µM (highest dose often 228 µM), inactives show at the top dose activity change, negative = inhibition, actives largely listed as inhibitors; 530 tested, 27% active; AID 2711; also: nearly all actives have a fitted effect of over 45% in size
# RECQ1 inh-2: confirmation of human RECQ1 helicase inhibitors; recombinant RECQ1 DNA unwinding, red fluorescence; 1,100 tested, 15% active; Potency, µM (highest dose often 119 µM), inactives show at the top dose activity, negative = inhibition, most hits filed as inhibitors; shares compounds with RECQ1 inh-1; also: nearly all actives have a fitted effect of over 50% in size
# * hit, by the source's call; i = inactive; u = inconclusive; x = no result shown; [ ] = another dose, or the depositor's remark. Unless noted, calls follow the shape of the dose curve; as a rule, active = well fitted curve in the direction sought with a large enough effect; inconclusive = small, poorly fitted or top-dose-only effect, or another doubt; inactive = no such curve, though single readings can be large; an effect the other way counts as inactive or inconclusive. Unless noted, % is scaled to controls: 0 for no effect and ±100 for the full control effect; potency is read from the fitted curve at half-maximal effect.
SMILES,BLM inh,RECQ1 inh-1,JMJD2E inh,L3MBTL1 block,APE1 inh,GoLoco inh red,RECQ1 inh-2,others
C#CCN1C(=O)S/C(=C/C=C/c2ccc(N(C)C)cc2)C1=O,u,25µM*,-17%,u,u,-85%,18µM*,
COc1ccc(OC)c(NC(=O)C(NS(=O)(=O)c2ccc3c(c2)CCCC(=O)N3)C(C)C)c1 (stereo not drawn),-3%,x,x,x,x,x,x,
CC1=C/C(=C(/c2ccc(O)c(C)c2)c2ccccc2C(=O)O)C=CC1=O,x,x,x,x,x,1%[14.2 µM],x,
CC(=O)Nc1ccc(S(=O)(=O)/N=C2/NC(=O)/C(=C\c3ccco3)S2)cc1,0%,u,u,x,u,30%,-24%,
CC(=O)N1Cc2cc([N+](=O)[O-])ccc2Oc2ccccc21,2%,i,10%,x,-6%,6%,x,
CCOC(c1cc(OC)cc([N+](=O)[O-])c1OC)C(C)C(OC)[C@@H](C)/C=C/CC(=O)OC (stereo partly drawn),0%[12.4 µM],i[11.5 µM],x,x,-9%[12.4 µM],x,x,
Cc1ccc(NC(=O)c2cccc(N3CCCS3(=O)=O)c2)cc1C,-1%,x,x,x,x,x,x,
COc1ccc(-c2nc(S(=O)(=O)c3ccc(C)cc3)c(NCc3ccccc3)o2)cc1,-5%,x,x,x,x,x,x,
CN(C)c1ccc(-c2nc(-c3ccco3)no2)cc1[N+](=O)[O-],-2%,x,x,x,x,x,x,
Cc1c(C(=O)NCc2ccc(F)cc2)sc2nc3n(c(=O)c12)CCC3,-3%,x,x,x,x,x,x,
CCNc1ncc2nc(-c3cc(F)cc(F)c3)c(=O)n(CCc3ccccc3)c2n1,-9%,u,x,x,u,-98%,16µM*,
CC(C)(C)NS(=O)(=O)c1ccc2nc(NC(=O)c3ccc(N4C(=O)CCC4=O)cc3)sc2c1,-9%,i,-10%,40%,-1%,14%,x,RECQ1 inh conf=14%;RECQ1 ADP FP=-6%
COc1ccc(C(=O)NCCCN2CCOCC2)cc1S(=O)(=O)N1CCCc2ccccc21,-6%,40µM*,-9%,x,18%,10%,0%,
O=C(O)C1Nc2c(C(F)(F)F)ccc(Cl)c2C2C=CCC12 (stereo not drawn),-4%,x,x,x,26%,x,x,
CCCC[C@@H]1CN2[C@H](c3ccc(Br)cc3)[C@H](C)CC[C@H]2C(=O)O1,-1%[12.4 µM],-6%[11.5 µM],x,x,11%[12.4 µM],x,x,
CSc1nn(Cc2cccc(Cl)c2)c(N(C(C)=O)C(C)=O)c1S(=O)(=O)c1ccccc1,-10%,x,x,x,x,x,x,
CC1(C)S[C@@H]2[C@H](NC(=O)C(C(=O)O)c3ccsc3)C(=O)N2[C@H]1C(=O)O (stereo partly drawn),x,x,x,x,0%[21 µM],x,x,
Cc1nnc(S(=O)(=O)c2ccc(N=Nc3c(N)nc(N)nc3N)cc2)s1,x,x,x,x,x,11%[14.2 µM],x,
COc1ccc(NC(=O)CSc2nncn2C)cc1OC,4%,u,4%,6%,20%,13%,-25%,
CN(C)C(=O)CCSC(SCCC(=O)O)c1cccc(/C=C/c2ccc3ccc(Cl)cc3n2)c1 (stereo not drawn),-10%,x,x,x,x,x,x,
CCn1c(CSc2nnc(-c3ccncc3)n2C)nc2cc(C(=O)O)ccc21,-6%,14µM*,u,x,-10%,14µM*,79µM*,RECQ1 inh conf=40µM*;RECQ1 ADP FP=7.1µM*
Cc1ccc(NC(=O)C2C3CCC(O3)C2C(=O)O)cc1C (stereo not drawn),0%,x,x,0%,0%,x,x,
O=C(O)CCc1nn2c3ccccc3n(CC(=O)c3cccs3)c2nc1=O,-4%,2%,u,x,-2%,-2%,x,RECQ1 inh conf=7%;RECQ1 ADP FP=-4%
C#CCn1c(=NC(=O)c2sc3ccccc3c2Cl)sc2cc(S(N)(=O)=O)ccc21,-8%,5%,u,5%,-4%,8%,x,
COc1cccc(-n2c(SCc3cc(=O)oc4cc(O)c(O)cc34)nc3ccccc3c2=O)c1,10µM*,25µM*,13µM*,32µM*,10µM*,2%,13µM*,
SMILES,BLM inh,RECQ1 inh-1,JMJD2E inh,L3MBTL1 block,APE1 inh,GoLoco inh red,RECQ1 inh-2,others
COc1ccc2c(c1)C(=O)[C@@H](OC(=O)N[C@H](C)C1CCCCC1)[C@H](c1ccc(OC)c(Br)c1)O2,3%,i,-18%,x,1%,2%,x,
C#CCn1c(=NC(=O)c2ccc(S(=O)(=O)N3CCc4ccccc4C3)cc2)sc2cc(S(N)(=O)=O)ccc21,-11%,-8%,6.3µM*,7%,0%,9%,x,RECQ1 inh conf=-10%;RECQ1 ADP FP=u
COc1cc(-c2nnc(SCc3cc(=O)oc4cc(O)c(O)cc34)o2)cc(OC)c1OC,10µM*,1.8µM*,u,x,2µM*,1%,u,RECQ1 inh conf=3.5µM*;RECQ1 ADP FP=126µM*
c1csc(CNc2ccnc(-c3ccoc3)n2)c1,-9%,-12%,x,x,-3%,3%,x,
Cn1c2cc(Br)sc2c2cnn(Cc3ccc(F)cc3F)c(=O)c21,x,x,x,3%,-6%,x,x,
Cn1cnc([N+](=O)[O-])c1Oc1cccc2ccccc12,1%,5µM*,21%,4%,18%,-4%,-16%,
Cc1cccc(N2CCN(C(=O)Cc3ccc(-n4c(=O)[nH]c5ccsc5c4=O)cc3)CC2C)c1 (stereo not drawn),2%,-7%,7%,1%,14%,7%,x,RECQ1 inh conf=-4%;RECQ1 ADP FP=3%
Cc1c(C)c2c(c(C)c1O)CCC(C)(COc1ccc(CC3SC(=O)NC3=O)cc1)O2 (stereo not drawn),-19%,u,x,x,-5%,7%,u,
CC(=O)c1ccc(NC(=O)C2CCCN(S(=O)(=O)c3ccc4c(c3)CCCN4C(C)=O)C2)cc1 (stereo not drawn),-3%,x,x,x,x,x,x,
N#CC1=C(N)Oc2ccc3ccc(O)cc3c2C1c1ccsc1 (stereo not drawn),-3%,u,-4%,-10%,-10%,13µM*,50µM*,
COc1cc(OC)c(OC)cc1/C=N/NC(=O)c1ccc2nc[nH]c2c1,-8%,-14%,u,2%,-11%,14%,x,
CCOc1ccc(-c2cccc(NS(=O)(=O)c3ccc(Cl)s3)c2)nn1,-4%,x,x,x,x,x,x,
CCN(CC)c1ccc2cc(-c3nc(-c4ccccc4)no3)c(=O)oc2c1,-5%,x,x,x,x,x,x,
